Test results published in PubChem BioAssay (NCI).
About 83,000 compounds went through this panel and 20% of them were active in at least one assay; those are over-represented in the sample as a whole.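 Percent growth is the endpoint: 0 to 100 indicates growth inhibition (40 means 60% inhibition), 0 means no net growth, and negative values indicate cell death.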 Values without a mark were called inactive. The source made the active and inactive calls. Rule for the calls: active = growth percent below 10; inactive = the rest.

What was measured:
Assay in all cases: NCI-60 one-dose screen, 48 h (100 = growth as untreated, 0 = no growth, -100 = all killed)
Details in all cases: 10 µM unless noted
HCT-15 colon = tested on: HCT-15 colon
HT29 colon = tested on: HT29 colon
SNB-75 CNS = tested on: SNB-75 CNS
SNB-19 CNS = tested on: SNB-19 CNS
U251 CNS = tested on: U251 CNS
SK-MEL-5 melanoma = tested on: SK-MEL-5 melanoma
UACC-62 melanoma = tested on: UACC-62 melanoma
LOX IMVI melanoma = tested on: LOX IMVI melanoma
SK-MEL-28 melanoma = tested on: SK-MEL-28 melanoma
SK-MEL-2 melanoma = tested on: SK-MEL-2 melanoma
EKVX NSCLC = tested on: EKVX NSCLC
SN12C renal = tested on: SN12C renal
UO-31 renal = tested on: UO-31 renal
TK-10 renal = tested on: TK-10 renal
ACHN renal = tested on: ACHN renal
CAKI-1 renal = tested on: CAKI-1 renal
A498 renal = tested on: A498 renal
CCRF-CEM leukemia = tested on: CCRF-CEM leukemia
MOLT-4 leukemia = tested on: MOLT-4 leukemia
PC-3 prostate = tested on: PC-3 prostate

Structure (SMILES)	growth (HCT-15 colon)	growth (HT29 colon)	growth (SNB-75 CNS)	growth (SNB-19 CNS) [%]	growth (U251 CNS)	growth (SK-MEL-5 melanoma)	growth (UACC-62 melanoma)	growth (LOX IMVI melanoma)	growth (SK-MEL-28 melanoma)	growth (SK-MEL-2 melanoma)	growth (EKVX NSCLC)	growth (SN12C renal) [%]	growth (UO-31 renal)	growth (TK-10 renal)	growth (ACHN renal) [%]	growth (CAKI-1 renal)	growth (A498 renal)	growth (CCRF-CEM leukemia)	growth (MOLT-4 leukemia)	growth (PC-3 prostate) [%]
CCOc1cc(\C=N/N=C(N)/C(N)=N\N=C/c2ccc(O)c(OCC)c2)ccc1O	101%	-46.5% (active)	116%	109	95.8%	94.2%	95.3%	103%	103%	126%	106%	101	88.7%	127%	96.5	94.5%	106%	49.7%	59.2%	–
CCCCC1=C(Br)C(=O)c2ncccc2C1=O	100%	104%	91.9%	97.9	95.5%	90.3%	93.4%	94.6%	115%	111%	99.2%	92.7	87.6%	109%	67.4	90%	99.5%	8.13% (active)	5.83% (active)	–
COc1cc(/C=N/NC(=O)c2ccc3nc(-c4ccc(Cl)cc4)[nH]c3c2)cc(OC)c1OC	96%	39.9%	86.6%	71	53.2%	41.9%	28.7%	50.6%	46.5%	83.6%	–	68.5	–	77.4%	67.4	76%	-1.95% (active)	36.6%	41.6%	59.9
COc1cc(C(=O)c2c(-c3ccccc3)oc3ccccc23)cc(OC)c1O	32.1%	109%	-1.53% (active)	32.8	25.6%	16.4%	35.2%	37.2%	66%	50.9%	51.3%	43.9	51.9%	78.4%	41.7	32.7%	1.19% (active)	13.9%	28.6%	–
COC(=O)c1nc(-c2ccccc2)oc1S(=O)(=O)N1CCN(c2ccc(OC)cc2)CC1	42.8%	43.8%	101%	97.8	90.8%	90.8%	86.8%	62.9%	88.3%	106%	88.2%	85.4	66.1%	68.1%	66.4	79.3%	–	-11.9% (active)	25.1%	–
O=C(NS(=O)(=O)c1ccccc1)n1cc(-c2ccncc2)c(-c2cc(O)cc(Cl)c2)n1	95.9%	98.4%	82.6%	115	104%	98.9%	39.3%	92.8%	67.6%	95.5%	–	100	91.9%	–	84.5	94.2%	103%	87.4%	79.3%	95
CCN1CCN(c2nc(NNC(=O)c3ccc(OC)cc3)nc(N3CCN(C(c4ccccc4)c4ccccc4)CC3)n2)CC1	22.2%	15.6%	45.9%	78.3	39.5%	-74.4% (active)	68.3%	1.43% (active)	64.1%	78%	82.6%	45.7	61.2%	49.5%	34	24%	60.1%	43.8%	16.3%	–
O=C1C(c2c(O)[nH]c3ncccc23)=Nc2ccccc21	77.9%	93.8%	68.1%	96.4	88.2%	75.4%	79.6%	76.3%	123%	43.4%	30.6%	90.6	46.2%	56.4%	51.5	53.7%	117%	88.4%	85.4%	–
[2H]C([2H])([2H])Oc1ccc(/C=C/C(=O)/C=C(/C=C/c2ccc(OC([2H])([2H])[2H])c(OC([2H])([2H])[2H])c2OC([2H])([2H])[2H])OB(F)F)c(OC([2H])([2H])[2H])c1OC([2H])([2H])[2H]	39.6%	38.5%	57.1%	83	47.7%	92.4%	56.5%	13.2%	73.3%	94.9%	88.7%	56.7	38.8%	74.2%	14.4	48.6%	107%	-2.51% (active)	23.8%	–
CC(=O)CC(=O)c1ccccc1.[Cu+2]	94.3%	106%	121%	96.6	105%	82.8%	95.8%	83.9%	105%	107%	–	–	94.5%	–	104	101%	141%	-10.7% (active)	91.7%	96.8
COc1ccc(NC(=O)c2sc3nc(C)c(C(=O)c4ccccc4)cc3c2N)cc1	95.2%	89.8%	107%	90.8	100%	103%	79.9%	108%	89.9%	88.8%	94.7%	99.5	90%	86.6%	95.1	92.9%	-9.31% (active)	95%	88.5%	–
CC(Cc1cccc2ccccc12)C(N)=O (stereo unspecified)	101%	101%	98.6%	104	105%	101%	98.8%	101%	108%	105%	–	97.2	87.3%	–	103	93.8%	100%	97.1%	99.8%	93.8
O=C(Nc1ccc(Cl)cc1)C1=NCCCCN1	55.4%	89.6%	95.6%	101	90.9%	93.6%	45.1%	30.5%	111%	97.7%	–	–	55.4%	90%	59.1	53.8%	98.6%	89.2%	95.4%	73
CC1=NC(=S)NC(c2ccccc2)/C1=C1/CC(c2ccccc2O)NN1 (stereo unspecified)	97.3%	105%	80.7%	94.2	103%	102%	97.8%	101%	104%	108%	95.7%	–	73.1%	138%	101	84.8%	93.8%	99.1%	99.9%	–
C[C@H]1c2ccccc2CN1CCCOc1cc2c(cc1OCC1CC1)C1(CCCC1)C(N)=N2	2.62% (active)	2.94% (active)	74.9%	83.9	48.7%	-84.6% (active)	57.4%	-70.2% (active)	-61% (active)	54%	72.8%	67.6	29.3%	92.7%	69	18.5%	32.5%	54.6%	36.4%	–
CS(=O)(=O)Nc1cc(-c2ccc3ncnc(Nc4cccc(Cl)c4)c3c2)cnc1Cl	4.71% (active)	2.65% (active)	-10.4% (active)	18	-2.63% (active)	-95.6% (active)	-23.6% (active)	-35.5% (active)	5.51% (active)	-40.6% (active)	-23.9% (active)	16.2	-2.12% (active)	-20.4% (active)	11.8	2.5% (active)	-58.1% (active)	14.7%	-16% (active)	–
